Source: PubChem (several laboratories)
Mot1-301 SUMO: blocks SUMOylation pathway, rescuing yeast Mot1-301 growth; S. cerevisiae Mot1-301 growth rescue, ATP luminescence, 38.5C; percent above DMSO median, 100 means doubled; growth rescue, % at 18.8 µM; actives 1% (n = 320,000);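 active = every valid replicate shows activation above 250% relative to neutral control wells; inactive = the rest, any valid replicate at or below 250%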;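 note: OY570 slx delta 5 strain wells were the positive control but not used for scaling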
PfM18AAP inh: blocks P. falciparum M18 aspartyl aminopeptidase | recombinant PfM18AAP, H-Glu-NHMec fluorogenic cleavage | actives 1.2% (n = 290,000) | inhibition, % at 7.35 µM;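 active = inhibition above the campaign mean inhibition over all tested compounds plus 3 SD, cut at about 28% in these data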;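 note: 0% = plate median of test compound wells and 100% = 2 mM ZnCl2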
ALR inh: blocks human ALR sulfhydryl oxidase activity; P55789; actives 3.8% (n = 290,000); AID 485317; inhibition, % (test concentration not listed); purified ALR, DTT oxidation, H2O2 HRP-luminol luminescence;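 active = mean replicate inhibition above about 79%, with every replicate also reaching it, limit read from the data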
Target sequence (P55789 whole entry, looked up): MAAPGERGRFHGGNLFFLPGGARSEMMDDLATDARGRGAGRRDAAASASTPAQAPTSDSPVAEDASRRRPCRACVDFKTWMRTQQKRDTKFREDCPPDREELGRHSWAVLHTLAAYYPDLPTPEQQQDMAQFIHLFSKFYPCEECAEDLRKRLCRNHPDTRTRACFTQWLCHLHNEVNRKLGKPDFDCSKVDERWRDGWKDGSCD
HIF act: HIF pathway transcriptional activation; U2OS HRE-luciferase reporter, luminescence; normalized: DMSO 0%, desferrioxamine 100%; actives 0.32% (n = 300,000); activation, % at 7.5 µM (by protocol); AID 1910;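 active = mean activation of at least 10% of the iron chelator positive control signal, with at least half of replicates also reaching 10%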
* hit, by the source's call; · = not tested or not shown. Most compounds without a hit are left out; they make up all but 5.3% or so of the library.

SMILES | Mot1-301 SUMO | PfM18AAP inh | ALR inh | HIF act
CSc1ccccc1C(=O)Nc1cc2c(cc1C(=O)O)OCCCO2 | 485 | 2 | · | -1
CC(C)OCCCNS(=O)(=O)c1ccc2c(c1)oc(=O)n2C | 3 | 0 | 99* | 0
O=C(NNC(=S)NC(=O)c1cccnc1)c1ccc(F)cc1 | -3 | 12 | 98* | 0
CCOc1ccccc1NC(=S)Nc1ccccc1F | -22 | -3 | 2 | 0
CC(=O)Nc1ccc(NC(=O)CCn2c(=O)oc3ccccc32)cc1 | -13 | -5 | -4 | 0
CC(C)CCN(C(=O)CCCSc1nc2ccccc2[nH]1)c1c(N)n(Cc2ccccc2)c(=O)[nH]c1=O | -4 | · | · | 0
CC1=NN(C(N)=S)C(=O)C1N=Nc1ccc(O)cc1 (centres undefined) | · | 29* | · | 0
CC(CC(=O)N1CCN(S(=O)(=O)c2ccc([N+](=O)[O-])cc2)CC1)c1ccccc1 (centres undefined) | 2 | · | -20 | ·
O=[N+]([O-])c1ccc2c(c1)CNc1ccccc1O2 | 24 | 7 | 99* | 0
COc1ccc(CCNC(=O)c2cc(-c3cc(C)ccc3O)n[nH]2)cc1OC | -10 | 7 | 96* | 0
OCCN(CCO)CC(O)CN1c2ccccc2Sc2ccccc21 (centres undefined) | 6 | 3 | 99* | 1
O=C(c1ccc(Cl)cc1)c1ccccc1C(=O)N1CCOCC1 | -3 | -1 | -7 | 0
Cc1nnc(SCC(=O)Nc2ccc(S(N)(=O)=O)cc2)n(N)c1=O | -10 | · | 99* | ·
CN(C)c1nc(Oc2ccc(/C=N/O)cc2)nc(N(C)C)n1 | -4 | 0 | 99* | 0
Cn1c(=O)c2c(nc(CN3CCN(c4ccccc4)CC3)n2Cc2c(F)cccc2Cl)n(C)c1=O | -26 | -13 | 97* | 0
Cc1ccc(-c2nc3ncccn3c2Nc2ccc3c(c2)OCCO3)cc1 | 12 | 3 | 96* | 3
CC1CN(C(=S)Nc2ccc(Cl)cc2)CC(C)O1 (centres undefined) | -11 | 1 | -7 | 0
Cc1c(NC(=O)C(C)OC(=O)CCc2ccccc2)c(=O)n(-c2ccccc2)n1C (centres undefined) | -9 | -1 | 1 | 0
CCn1c(-c2cc(-c3ccc(C)c(C)c3)nc3ccccc23)n[nH]c1=S | 9 | 2 | 40 | 1
CCCCN(CCCC)c1ccc(C(=O)c2ccccc2C(=O)O)c(O)c1 | -8 | 1 | 90* | 0
CCN(CC)CCn1c2c(c(SCC(=O)Nc3ccccc3Cl)nc1=O)CCCC2 | -21 | · | -16 | 0
O=C(Nc1ccc(-c2cn3c(n2)SCC3)cc1)c1ccco1 | 47 | -1 | 4 | 2
CCn1c(=O)cc(SCC(=O)NCc2ccc(C)o2)c2ccccc21 | 11 | -5 | 98* | 0
COc1ccc(N2CCN(S(=O)(=O)CCNC(=O)COc3ccccc3OC)CC2)cc1 | 90 | 5 | 93* | 0
COC(=O)Cc1ccc(NC(=S)Nc2ccc(N3CCOCC3)cc2)cc1 | 4 | 22 | 89* | 2
SMILES | Mot1-301 SUMO | PfM18AAP inh | ALR inh | HIF act
CN(C)c1ccc(C(=S)N2CCCCCC2)cc1 | -3 | 2 | 98* | 0
CCc1ccc(NC(=O)c2ccc3nc(N)sc3c2)cc1 | -10 | 1 | 91* | 3
CC1CC(C)CN(C(=O)c2ccccc2Nc2ccc(SC(F)F)cc2)C1 (centres undefined) | -35 | -14 | · | 0
O=C(O)c1ccc(COc2ccccc2/C=C2\NC(=O)N(Cc3ccccc3)C2=O)cc1 | 6 | -2 | 7 | 0
CCN(CC)CCCn1c2c(c(SCC(=O)Nc3ccc4c(c3)OCO4)nc1=O)CCC2 | -15 | · | 96* | -6
CCN(Cc1cc(=O)oc2cc(C)ccc12)c1ccccc1 | 129 | -2 | 9 | -1
O=C(Cn1cccn1)N1CCCC(Nc2ccc(F)c(F)c2)C1 (centres undefined) | 41 | 6 | 89* | 1
Cc1ccc(NC(=O)C(=O)NCCCN2CCCC2=O)cc1 | 433* | · | 2 | 1
Cc1ccc(S(=O)(=O)N(C)c2ccc(OCC(=O)Nc3nc4c(ccc5ccccc54)s3)cc2)cc1 | 10 | -12 | 84* | 0
Cc1ccc(NC(=S)NCc2ccco2)c(C)c1 | -14 | 9 | · | 1
O=C(Nc1ccnn1C1CCN(Cc2ccccc2F)CC1)C1CCCC1 | -1 | -2 | 6 | 0
COc1cc(OC)c(OC)cc1/C=N/NC(=S)NCCN1CCOCC1 | -3 | -7 | 6 | 0
Cc1ccc(NC(=S)N(Cc2cccs2)Cc2cc3cccc(C)c3[nH]c2=O)cc1 | -12 | -5 | -9 | 889*
COc1ccc(Cl)cc1NCCC(O)c1ccc(F)cc1 (centres undefined) | -14 | 22 | 99* | 0
